Bioassay records from PubChem BioAssay.
PERK inh: human PERK inhibition, primary cell-based screen. AID 1416. 0.17% of 220,000 active. Q9NZJ5. CHO PERK-DD fusion, SEAP luminescence translation reporter. inhibition, % at 5.6 µM;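 active = inhibition above the mean inhibition of all tested compounds plus 3 SD, set separately per screening campaign, cut at about 2.9% in these data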;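 note: PERK kinase domain activated by AP20187 dimerizer at 100 nM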
SUMO HTRF inh: SUMOylation inhibition. 0.36% of 290,000 active. HTRF SUMOylation assay, SAE1/SAE2 + UBC9, in vitro. inhibition, % at 35 µM. AID 2006; in the data active = inhibition above about 50%, passing the limit was not always enough; inconclusive = no clear call, values can overlap the other calls
DTT redox prof: compounds producing H2O2 with reducing agent – biochemical, NIH compound library profiling, artefact control for MLSCN library redox annotation, primary screen; DTT-dependent redox cycling H2O2, phenol red/HRP absorbance; 100% = 100 µM peroxide control, 0% = buffer; activation, % at 10 µM; 0.03% of 200,000 active;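 active = activation of at least 50% relative to the plate's high and low controls in the primary single-dose screen; inactive = activation below 50%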;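 note: compound incubated with DTT at 0.8 mM final as the reducing agent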
p97 ATPase inh: blocks human p97 ATPase activity. inhibition, % at 8 µM. AID 1481. P55072. 0.42% of 220,000 active. recombinant p97 ATPase, Kinase-Glo ATP luminescence, 3 h; in the data active = inhibition above about 15%
Target sequence (P55072 whole entry, looked up): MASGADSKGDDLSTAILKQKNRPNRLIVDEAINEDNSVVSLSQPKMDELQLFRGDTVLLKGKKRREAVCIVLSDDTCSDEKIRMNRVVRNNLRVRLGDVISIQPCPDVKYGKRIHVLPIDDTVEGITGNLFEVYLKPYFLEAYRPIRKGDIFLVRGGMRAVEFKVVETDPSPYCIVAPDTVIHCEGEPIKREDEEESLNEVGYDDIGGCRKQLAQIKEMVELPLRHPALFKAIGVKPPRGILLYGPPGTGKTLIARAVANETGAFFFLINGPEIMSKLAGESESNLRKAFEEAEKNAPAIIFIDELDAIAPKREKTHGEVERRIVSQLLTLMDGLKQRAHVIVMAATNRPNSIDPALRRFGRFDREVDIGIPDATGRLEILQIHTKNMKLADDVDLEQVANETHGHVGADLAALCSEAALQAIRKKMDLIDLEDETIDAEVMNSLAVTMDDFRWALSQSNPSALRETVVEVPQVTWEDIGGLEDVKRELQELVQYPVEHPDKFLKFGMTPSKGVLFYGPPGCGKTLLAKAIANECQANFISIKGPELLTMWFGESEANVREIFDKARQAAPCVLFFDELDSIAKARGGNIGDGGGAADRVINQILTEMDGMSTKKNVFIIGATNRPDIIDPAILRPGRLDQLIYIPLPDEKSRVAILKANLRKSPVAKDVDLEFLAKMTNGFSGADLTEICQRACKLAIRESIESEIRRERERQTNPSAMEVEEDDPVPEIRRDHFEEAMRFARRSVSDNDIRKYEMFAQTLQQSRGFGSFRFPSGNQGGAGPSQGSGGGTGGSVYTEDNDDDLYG
Of the large screens only hits and unclear results are named; the others gave an inactive call. This is a sample that favours compounds with a hit; in the whole collection about 0.69% have one here.

Cc1cccc(CN2CCC(N3CC(C)OC(C)C3)CC2)c1 (stereo not given)	none (no result: PERK inh, DTT redox prof, p97 ATPase inh)
O=C1C(Cl)=C(N2CCCCC2)C(=O)C(Cl)=C1c1cnc(N2CCCCC2)s1	SUMO HTRF inh 59
CCOc1ccc(Nc2nc(N3CCOCC3)nc(N3CCOCC3)n2)cc1	none (no result: PERK inh, DTT redox prof, p97 ATPase inh)
CN=C1SC(CC(=O)Nc2ccccc2F)C(=O)N1C (stereo not given)	PERK inh 4.4
Oc1c(Br)cc(Br)cc1/C=N/NC(=S)N[C@H]1CC2C=CC1C2 (stereo not given in full)	SUMO HTRF inh 58 (no result: DTT redox prof)
Nc1c(C(=O)Nc2ccc(F)cc2)sc2nc(-c3ccco3)ccc12	SUMO HTRF inh 74
CCCCN(C)CCNC(=O)c1ccc(Cn2c(=S)[nH]c3ccc(Br)cc3c2=O)cc1	none
Nc1ccc2c(c1)C(=O)C(=O)c1ccccc1-2	SUMO HTRF inh inconclusive, p97 ATPase inh 31
CCCc1cc(=O)oc2cc(OCC(=O)NCC3CCC(C(=O)O)CC3)ccc12 (stereo not given)	none (no result: PERK inh, DTT redox prof, p97 ATPase inh)
CC(=O)OCCCNc1cc(Sc2nc3ccccc3s2)c2nonc2c1[N+](=O)[O-]	SUMO HTRF inh 92
CCOC(=O)Cc1c[nH]c(=S)[nH]c1=O	none (no result: DTT redox prof)
Cc1ccccc1-c1n[nH]c(=S)n1/N=C/C=C/c1ccco1	none (no result: DTT redox prof)
Cc1cc(-c2nnc(SCC(=O)Nc3c(C)cccc3C)n2N)n[nH]1	none (no result: PERK inh, DTT redox prof, p97 ATPase inh)
N#Cc1c(=O)c2nc(NCc3ccccc3)ncc2n2ccccc12	SUMO HTRF inh 51
Cc1nc2nc(-c3ccccc3)cc(=O)n2[nH]1	PERK inh 3.0
CCOc1ccccc1-c1c2cc(O)c(=O)cc-2oc2cc(O)c(O)cc12	none
NC1=NC(=Nc2cccc(S(N)(=O)=O)c2)c2ccccc21	PERK inh 4.0 (no result: DTT redox prof)
Cc1nc(N2CCN(c3ccccn3)CC2)c2c(C)c(C(=O)Nc3ccc(Br)cc3C)sc2n1	none (no result: PERK inh, DTT redox prof, p97 ATPase inh)
CCOC(=O)c1sc2nc3c(SCC(=O)O)cc(C(=O)c4ccccc4O)cn3c(=O)c2c1C	SUMO HTRF inh 76
COc1ccc(CCNC(=O)CCN2C(=O)[C@@H]3Cc4ccccc4CN3C2=O)cc1OC	none (no result: PERK inh, DTT redox prof, p97 ATPase inh)
Cc1cccc(N=C2N=C(N)c3ccccc32)c1	none
CCN(CC)C(=O)C(=O)N/N=C/c1cccs1	PERK inh 3.1
CC(=O)N(/N=C1\Sc2ccccc2C1=O)c1ccc(C)cc1C	none
CCOC(=O)c1sc2nc3c(SCC(=O)O)cc(C(=O)c4cc(F)ccc4O)cn3c(=O)c2c1C	none
O=c1cc(-c2ccccc2)nc2c(-c3ccccc3)c(C(F)(F)F)[nH]n12	SUMO HTRF inh 51 (no result: DTT redox prof)
[O-][N+]1=c2ccc(Nc3ccccc3)cc2=NC12CCCCC2	SUMO HTRF inh 79
O=C(COC(=O)c1cc(NS(=O)(=O)c2cccs2)ccc1O)Nc1cc(Cl)ccc1Cl	SUMO HTRF inh 69
NC(=O)c1sc2nc(-c3ccccc3)ccc2c1N	none (no result: PERK inh, DTT redox prof, p97 ATPase inh)
Cc1ccc(C)c(S(=O)(=O)N2CCN(C(=O)c3cncc(Br)c3)CC2)c1	none (no result: PERK inh, DTT redox prof, p97 ATPase inh)
Fc1ccc(-c2nc3cnccn3c2NC2CCCC2)cc1	SUMO HTRF inh 54
CC(C)(C)NS(=O)(=O)c1cccc2nsnc12	PERK inh 3.7 (no result: SUMO HTRF inh)
O=C(CSc1nncc2ccccc12)N1CCCCC1	none
CCOc1ccc(Nc2nc(NCCN3CCOCC3)nc(OC)n2)cc1	p97 ATPase inh 15
O=C(Cc1cc(=O)oc2cc(O)ccc12)NCC1CCC(C(=O)O)CC1 (stereo not given)	SUMO HTRF inh 55
Cc1ccc2oc(-c3ccc(C)c(NC(=O)Cc4cccs4)c3)nc2c1	SUMO HTRF inh 56
NS(=O)(=O)c1cc(C(=O)NC2CCSc3ccccc32)ccc1Cl (stereo not given)	SUMO HTRF inh 73 (no result: PERK inh, DTT redox prof, p97 ATPase inh)
O=C(CCn1nnnc1CN1CCOCC1)N1CCC(c2ccccc2F)C1 (stereo not given)	none (no result: PERK inh, DTT redox prof, p97 ATPase inh)
Cc1onc(-c2c(Cl)cccc2Cl)c1-c1nc2cc(Cl)ccc2c(=O)o1	none (no result: DTT redox prof)
CC(C)Cc1ccc(C(=O)Nc2ccc(Cc3ccncc3)cc2)o1	none (no result: PERK inh, DTT redox prof, p97 ATPase inh)
CCCC(=O)OCCNc1cc(SCCC(=O)OC)c2nonc2c1[N+](=O)[O-]	SUMO HTRF inh 74
Cc1c(NC(=S)NC(=O)c2ccccc2Br)c(=O)n(-c2ccccc2)n1C	none (no result: PERK inh, DTT redox prof, p97 ATPase inh)
Nc1c(C(=O)Nc2ccccc2)sc2nc3c(c(-c4ccco4)c12)CCC3	none
NS(=O)(=O)c1ccc(NC(=O)CN2CCc3ccccc3C2)cc1	none (no result: PERK inh, DTT redox prof, p97 ATPase inh)
Nc1ccc(O)c(-c2nc3ccccc3s2)c1	none
Cc1ccc(S(=O)(=O)Nc2ccc(S(=O)(=O)Nc3nccs3)cc2)c([N+](=O)[O-])c1	none (no result: PERK inh, DTT redox prof, p97 ATPase inh)
C=CCNC(=O)CN1C(=O)c2cccc3cccc1c23	none (no result: PERK inh, DTT redox prof, p97 ATPase inh)
COc1ccc(C(=O)Cc2ccccc2)cc1OC	PERK inh 4.8
COc1ccc(C(=O)NC2CCN(CC(=O)NCc3ccccc3)CC2)cc1	none (no result: PERK inh, DTT redox prof, p97 ATPase inh)
CC(=O)c1sc2nc(-c3ccco3)ccc2c1N	SUMO HTRF inh 70 (no result: DTT redox prof)
COc1ccccc1Oc1c(C)oc2cc(OC(=O)c3ccco3)ccc2c1=O	SUMO HTRF inh 52
Cc1cccc(N(CC(=O)NC2CCCC2)C(=O)c2csnn2)c1C	none (no result: PERK inh, DTT redox prof, p97 ATPase inh)
COc1ccc(CNc2cc(NCCCO)c([N+](=O)[O-])c3nonc23)cc1	SUMO HTRF inh 96
COc1ccc(CC(=O)c2ccc(OC)c(OC)c2)cc1	none
O=C1CC(c2ccc(O)cc2)Oc2cc(O)cc(O)c21 (stereo not given)	none
COc1ccc(CN2CCNC(=O)C2CC(=O)NC2Cc3ccccc3C2)c(OC)c1 (stereo not given)	none
O=[N+]([O-])c1c(NCCCO)cc(SCc2ccco2)c2nonc12	SUMO HTRF inh 90
O=C(COC(=O)c1ccc(NS(=O)(=O)c2cccs2)cc1)Nc1nc2c(F)c(F)c(F)cc2s1	SUMO HTRF inh 80
O=C(CCCn1c(SCc2cccc([N+](=O)[O-])c2)nc2ccccc2c1=O)NCC1CCCO1 (stereo not given)	none
CCCCc1c(C)nc2c(OC)cccc2c1SCC(=O)O	PERK inh 4.2 (no result: DTT redox prof)
COc1ccc(CC(=O)O/N=C(\N)c2ccccn2)cc1	PERK inh 3.1 (no result: DTT redox prof)
O=C(/C=C/c1ccc(O)c(O)c1)O[C@H](Cc1ccc(O)c(O)c1)C(=O)O	SUMO HTRF inh 69 (no result: PERK inh, DTT redox prof, p97 ATPase inh)
CCOc1ccccc1Oc1c(C)oc2cc(OC(=O)c3ccco3)ccc2c1=O	none
Nc1c(C(=O)N/N=C/c2cccnc2)oc2nc(-c3ccccc3)cc(-c3ccco3)c12	p97 ATPase inh 15 (no result: DTT redox prof)
COc1ccc(C(C)C)cc1S(=O)(=O)N1CCN(c2ccccc2)CC1	none
Oc1ccc(Br)cc1-c1nc2cnccn2c1NC1CCCC1	none
Cc1ccc(/C=C/C(=O)OCC(=O)NCCN2C(=O)CSC2=O)o1	PERK inh 3.2
Cc1cc2nc3c(=O)[nH]c(=S)[nH]c3nc2cc1NC(=O)C(F)(F)F	SUMO HTRF inh 60 (no result: PERK inh, DTT redox prof, p97 ATPase inh)
CCCN(CC1CCCO1)C(=O)CCc1nnc(CCc2ccc(OC)cc2)o1 (stereo not given)	none (no result: PERK inh, DTT redox prof, p97 ATPase inh)
COc1ccc(C2CC(c3ccc(F)cc3)n3nc(NS(C)(=O)=O)nc3N2)cc1 (stereo not given)	none (no result: DTT redox prof)
Nc1c(C(=O)Nc2ccc(Br)cc2)sc2nc(-c3ccco3)ccc12	SUMO HTRF inh 72
CCC(=O)C1CCCN(C(=O)CCc2nnc(C3(c4ccc(Cl)cc4)CCC3)o2)C1 (stereo not given)	none (no result: PERK inh, DTT redox prof, p97 ATPase inh)
CCOc1ccc(NC2=C(OC)C(=O)c3ccccc3C2=O)cc1	SUMO HTRF inh 57
